From PubChem BioAssay (NCATS)
“And” between values parts separate entries of the source, which are not always exact repeats. Equal values may be shown once. Inconclusive results are not listed. A structure can be active in one record and inactive in another. The source made the active and inactive calls. Unless noted, calls come from the whole dose curve; as a rule, active = well fitted curve in the direction sought with a large enough effect; inconclusive = small, poorly fitted or top-dose-only effect, or another doubt; inactive = no such curve, though single readings can be large; an effect the other way counts as inactive or inconclusive.

Assays:
[1] = qHTS profiling of the MIPE4 collection as inhibitors of Plasmodium falciparum (DD2) proliferation (Rep 2) (AID 743346; call rule not given here); settings: P. falciparum Dd2 in erythrocytes, SYBR Green DNA, 72 h; at 28.5 µM unless noted
In short: (§1)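 Parasite DNA was quantified by SYBR Green I fluorescence (ex 485, em 535 nm) after overnight lysis in saponin/Triton buffer at room temperature. Cultures at 0.3% parasitemia and 2.5% hematocrit were first exposed to compound for 72 h at 37 C; signals were normalised to artemisinin (0.29 uM) and vehicle wells.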

[2] = qHTS profiling of the MIPE4 collection as inhibitors of Plasmodium falciparum (HB3) proliferation (AID 743347; call rule not given here;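 note: plate controls were DMSO vehicle wells for no effect and artemisinin wells for full effect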); settings: P. falciparum HB3 in erythrocytes, SYBR Green DNA, 72 h; at 28.5 µM unless noted
In short: as §1

[3] = High-throughput drug toxicity screening in the BPDCN cell line Gen2.2 (AID 1224824; call rule not given here;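 note: cells exposed to compounds for 48 h before reading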); settings: Gen2.2 BPDCN cells; at 45.8 µM (top of the series) unless noted
In short: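 Gen2.2 cells (500/well) in phenol red-free RPMI with 10% FBS were exposed to compounds for 48 h at 37 °C, 5% CO2. Viability was read by CellTiter-Glo luminescence and normalized to DMSO (100%) and 9.2 uM bortezomib (0%).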

[4] = High-throughput drug toxicity screening in the BPDCN cell line Cal-1 (AID 1224825; call rule not given here); settings: Cal-1 BPDCN cell viability, qHTS; at 45.8 µM (top of the series) unless noted
In short: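 Viability of the BPDCN line Cal-1 is measured as ATP-based luminescence (CellTiter-Glo) following 48 h incubation with compounds. Percent activity uses DMSO-treated wells as 100% and 9.2 uM bortezomib as 0%.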

[5] = qHTS assay for measurement of the activity of small molecule inhibitors on Zika virus induced Caspase-3 activity in human iPSC derived neural progenitor cells (hNPCs) (AID 1224857); note: nearly all actives have a fitted effect of over 65% in size; note: potency is the fitted concentration of half-maximal effect
In short: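 Cells were plated at 350 per well and grown 16 to 20 hours. Compound pretreatment lasted one hour, after which ZIKV (2 FFU/cell) was added for 6 hours. Percent inhibition was normalized between uninfected and infected controls.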

[6] = qHTS assay for measurement of the activity of small molecule inhibitors on Zika virus induced Caspase-3 activity in human astrocytoma cells (AID 1224859); note: potency is the fitted concentration of half-maximal effect
In short: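 Percent inhibition of virus-induced caspase-3/7 signal is calculated against uninfected and ZIKV-infected control cells. Cells are SNB-19, infected at 2 FFU/cell for 6 h after 1 h compound exposure.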

[7] = qHTS Screen of the MIPE 4.0 Collection Against Ewings Sarcoma (TC71) (AID 1259253); note: nearly all actives have a fitted effect of over 40% in size; note: potency is the fitted concentration of half-maximal effect
In short: (§2)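 Compound titrations go onto adherent log-phase cells 4 h after seeding, incubate 48 h at 37C, then CellTiter-Glo luminescence reports viability relative to DMSO and cell-free controls.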

[8] = qHTS Screen of the MIPE 4.0 Collection Against Ewings Sarcoma (EW8) (AID 1259255); note: nearly all actives have a fitted effect of over 35% in size; note: potency is the fitted concentration of half-maximal effect;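 for viability: 100% = DMSO-treated cells and 0% = medium-only wells without cells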
In short: as §2

[9] = qHTS assay to identify small molecule inhibitors of chordoma cells - UCH-1 (AID 1259355); note: nearly all actives have a fitted effect of over 55% in size; note: potency is the fitted concentration of half-maximal effect; for activity, negative = inhibition: % is set by controls: 0 for no effect and ±100 for the full control effect
In short: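 A 48hr growth-inhibition format: each drug tested at 15 concentrations together with added auranofin, camptothecin, doxorubicin, rubitecan and topotecan, with cell viability quantified as CellTiter-Glo luminescence.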

[10] = qHTS assay to identify small molecule inhibitors of chordoma cells - UCH-2 (AID 1259356); note: % is set by controls: 0 for no effect and ±100 for the full control effect
[11] = qHTS Screen of the MIPE 4.0 Collection Against Ewings Sarcoma (TC32) (AID 1259256); note: nearly all actives have a fitted effect of over 45% in size; note: potency is the fitted concentration of half-maximal effect
In short: as §2

[12] = P-glycoprotein substrates identified in KB-8-5-11 adenocarcinoma cell line, qHTS therapeutic library screen (AID 1346987); note: nearly all actives have a fitted effect of over 65% in size; note: potency is the fitted concentration of half-maximal effect
In short: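 In this qHTS, P-gp-rich KB-8-5-11 cells received library compounds across a concentration range. Viability was quantified by luminescence after 72 h at 37 degree C.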

[13] = Identifying Small Molecule Inhibitors of Pancreatic Cancer Stem Cells (A2780, Spheroid) (AID 1259357); settings: Potency: A2780 spheroid viability;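 note: spheroids pre-formed over 14 days in stem cell medium on hydrogel; potency is the fitted concentration of half-maximal effect; compound exposure lasted 48 h before the ATP luminescence read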
In short: (§3)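 Viability is scored by CellTiter-Glo luminescence 48 h after dosing, expressed as percent activity against vehicle and no-cell references. Spheroid formats rely on cells cultured 14 days in stem cell media beforehand.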

[14] = Identifying Small Molecule Inhibitors of Pancreatic Cancer Stem Cells (SN12C, Adherent) (AID 1259358);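 note: cell survival measured after 48 h of compound exposure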
In short: as §3

[15] = Identifying Small Molecule Inhibitors of Pancreatic Cancer Stem Cells (Panc1, Spheroid) (AID 1259359); settings: Panc1 spheroid cancer stem cell viability;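 note: potency is the fitted concentration of half-maximal effect; compound exposure lasted 48 h before reading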
In short: as §3

[16] = Identifying Small Molecule Inhibitors of Pancreatic Cancer Stem Cells (Panc1, Adherent) (AID 1259362); settings: Potency: viability;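 note: compound exposure lasted 48 h before the viability read; plate controls were DMSO-treated cells for no effect and cell-free media wells for full effect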
In short: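 Adherent (2D) versus sphere (3D) formats; spheres generated 14 d in SCM beforehand. Compound transferred by pin tool after 4 h, 48 h incubation, CellTiter-Glo endpoint.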

[17] = Natriuretic polypeptide receptor (hNpr1) antagonism - Pilot counterscreen GloSensor control cell line (AID 1347045; calls by dose curve; note: potency is the fitted concentration of half-maximal effect)
In short: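 HEK293 cGMP-sensor cells; 2% GloSensor reagent 2 h RT; LOPAC compounds in 1:5 titrations 30-50 min; 50 uM SNP 20 min; luminescence pre-read and post-read.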

Row | SMILES | parasite growth, % of control (lower = inhibition) [1] [%] | growth, % of control [2] [%] | cell viability, % of control (lower = more cytotoxic) [3] [%] | viability (% of control) [4] [%] | Potency [5] | Potency [6] | Potency [7] | Potency [8] | Potency [9] | Potency [10] | Potency [11] | Potency [12] | Potency [13] | Potency [14] | Potency [15] | Potency [16] | Potency [17] | activity, negative = inhibition [9]
1 | O=c1oc2cc(O)ccc2s1 | 54.9 | 99.9 | 68.5 | 92.8 | 11.8 µM (active) | inactive | 18.7 µM (active) | 13.2 µM (active) | inactive | inactive |  |  |  |  |  |  |  | 
2 | Cc1cc(O)c2c(c1)C(=O)c1cc(O)cc(O)c1C2=O |  | 98.6 | 207 | 109 | 9.35 µM (active) and 2.51 µM (active) | 9.35 µM (active) | inactive | inactive |  |  | inactive | inactive |  |  |  |  |  | 
3 | CN(C)[C@@H](CCOc1cccc2ccccc12)c1ccccc1 |  | 15.2 | 165 | 78.2 | inactive | inactive | 26.4 µM (active) |  |  |  | 26.4 µM (active) |  |  |  |  |  |  | 
4 | CCCS(=O)c1ccc2nc(NC(=O)OC)[nH]c2c1 (centres undefined) |  |  | 32.3 | 13.7 | 10 µM (active) and 16.6 µM (active) | 20.9 µM (active) | 23.5 µM (active) | 20.9 µM (active) |  |  | 23.5 µM (active) | 20.9 µM (active) and 13 µM (active) |  |  |  |  |  | 
5 | C[C@H](Cc1ccc(O)c(O)c1)[C@@H](C)Cc1ccc(O)c(O)c1 | 16.4 | 20.7 | 7.79 | 5.77 | inactive and 26.4 µM (active) | inactive | 13.2 µM (active) | 16.6 µM (active) |  | inactive |  | inactive |  |  |  |  |  | 
6 | CC(C)c1ccc2c(c1)c(SC(C)(C)C)c(CC(C)(C)C(=O)O)n2Cc1ccc(Cl)cc1 | 22 | 11.8 | 111 | 119 | inactive | inactive | 20.9 µM (active) |  |  |  |  | inactive | 18.7 µM (active) | inactive | 18.7 µM (active) | inactive | 13.1 µM (active) | 
7 | COc1cc2nc(N3CCN(C(=O)C4CCCO4)CC3)nc(N)c2cc1OC (centres undefined) | 46.2 | 11.3 | 151 | 88.2 | inactive and 13.2 µM (active) | 14.8 µM (active) |  | inactive |  | inactive | inactive | inactive |  |  |  |  | inactive | -3.3% [at 1.88 µM] (inactive)
8 | O=c1cc(N2CCOCC2)oc2c(-c3ccccc3)cccc12 | 78.4 | 36.7 | 13.3 | 36.2 | inactive | inactive | 18.7 µM (active) | 18.7 µM (active) |  |  |  | 5.9 µM (active) and 20 µM (active) |  |  |  |  | inactive | 
9 | CN(C)CCCC1(c2ccc(F)cc2)OCc2cc(C#N)ccc21 (centres undefined) | 45.5 | 93 | 120 | 99.6 | inactive | inactive | 14.8 µM (active) | inactive |  |  |  | inactive |  |  |  |  | inactive | 
10 | C[C@]12CCC(=O)C=C1CC[C@@H]1[C@H]2[C@@H](O)C[C@@]2(C)[C@H]1CC[C@]2(O)C(=O)CO | 74.9 | 63 | 208 | 71.5 | inactive | inactive | inactive | inactive | inactive | inactive |  | inactive |  |  |  |  |  | 
11 | Nc1nc(OCc2ccccc2)c2[nH]cnc2n1 |  |  | 56 | 39.4 | inactive | inactive | 13.2 µM (active) | 26.4 µM (active) |  |  |  | inactive |  |  |  |  | inactive | 
12 | Nc1cc(C(Cl)=C(Cl)Cl)c(S(N)(=O)=O)cc1S(N)(=O)=O | 142 | 98.3 | 360 | 106 | inactive | inactive |  | inactive | inactive | inactive | inactive |  |  |  |  |  |  | 
13 | Cn1c(NCCN(CCO)CCCc2ccc([N+](=O)[O-])cc2)cc(=O)n(C)c1=O | 7.33 | 9.64 | 108 | 67.6 | inactive | inactive | 18.7 µM (active) |  | inactive | inactive |  | inactive |  |  |  |  |  | 
14 | CC(S)C(=O)NCC(=O)O (centres undefined) | 91.7 | 95.5 | 104 | 100 | inactive | inactive |  | inactive | inactive | inactive | inactive |  |  |  |  |  |  | 
15 | CC1Cc2ccccc2N1NC(=O)c1ccc(Cl)c(S(N)(=O)=O)c1 (centres undefined) |  | 48.2 | 106 | 104 | inactive | inactive | 20.9 µM (active) |  |  | inactive |  |  |  |  |  |  |  | 
16 | O=c1ccc2ccc(O)c(O)c2o1 | 19.7 | 162 | 42.5 | 20.8 | inactive | inactive | 14.8 µM (active) |  |  |  | 13.2 µM (active) | inactive |  |  |  |  | inactive | 
17 | NCCCCNCCCN | 90.4 | 577 | 3.46 | 3.12 | inactive | inactive | inactive |  |  |  | inactive | inactive |  |  |  |  | inactive | 
18 | CN(C)C(=O)[C@H](O)[C@H](Cc1ccccc1)NC(=O)c1cc2cc(Cl)ccc2[nH]1 | 13.9 | 2.28 | 238 | 43.4 | inactive | inactive | 16.6 µM (active) | 23.5 µM (active) |  |  |  |  |  |  |  |  |  | 
19 | C=C(c1ccc(C(=O)O)cc1)c1cc2c(cc1C)C(C)(C)CCC2(C)C | 105 | 76.8 | 577 | 89.3 | inactive | inactive | inactive |  | inactive | inactive | inactive | inactive |  |  |  |  |  | 
20 | CC[C@]1(O)C[C@H]2CN(CCc3c([nH]c4ccccc34)[C@@](C(=O)OC)(c3cc4c(cc3OC)N(C=O)[C@H]3[C@@](O)(C(=O)OC)[C@H](OC(C)=O)[C@]5(CC)C=CCN6CC[C@]43[C@@H]65)C2)C1 | 19.1 | 5.89 | 10.7 | 10.9 | inactive | inactive | 0.0033 µM (active) |  | 0.224 µM (active) | inactive |  | 1.05 µM (active) |  |  |  |  |  | 
